# Measured values from PubChem BioAssay (Tox21).
# “And” between values parts separate entries of the source, which are not always exact repeats. Identical values can stand only once. Results filed as inconclusive are left out. A structure can be active in one record and inactive in another. The source made the active and inactive calls. The call rests on the fitted dose curve; in most records, active means well fitted inhibition curve with a large enough effect in the repeat runs; inconclusive means weak or mixed curves, or effect the other way; inactive means no such curve, though single readings can be large or run the other way.
# Molecular target: Nuclear receptor ROR-gamma (Homo sapiens) (UniProt P51449)
# Assay: qHTS assay to identify small molecule antagonists of the retinoid-related orphan receptor gamma (ROR-gamma) signaling pathway (AID 1159521; further: nearly all actives have a fitted effect of over 50% in size; on activity change, negative = inhibition: top concentration of the series differs between compounds)
# Details: Tet-on RORgamma CHO cells, RORE-luciferase, 16 h; series mostly up to 92.4 µM; activity change, negative = inhibition: at the top concentration
# Text: U.S. Tox21 Program National Center for Advancing Translational Sciences [NCATS] NIH Chemical Genomics Center [NCGC] U.S. Environmental Protection Agency [EPA] National Institutes of Environmental Health Sciences [NIEHS] National Toxicology Program [NTP] U.S. Food and Drug Administration [FDA] Tox21 Assay Overview: Nuclear steroid hormone receptors are involved in many biological processes including inflammatory responses, cell proliferation, and apoptosis. Environmental factors or compounds disrupting these nuclear receptor pathways and gene expression may promote susceptibility to immunotoxicants and autoimmune diseases. One important group of these expression factors are the retinoid-related orphan receptors. To assess compounds that may interfere with the retinoid-related orphan receptor gamma (ROR-gamma) transcription factor, a cell-based luciferase assay was used. The CHO cell-based assay utilizes a TET-inducible ROR expression factor and ROR response element-LUC reporter gene. Reporter gene activity was induced using Doxycycline Hyclate and measured after 16 hr incubation. Tet-on ROR gamma CHO cells were used to screen against the Tox21 10K compound library for ROR gamma antagonists by quantification of decreased reporter gene activity in terms of decreased luminescence.
# Tox21 Assay Protocol Summary: Tet-on ROR gamma CHO cells were dispensed at 1,000 cells in 4 uL of culture medium per well into white wall/solid bottom 1536-well plates using a Multidrop Combi (Thermo Scientific, Waltham, MA) dispenser. Following incubation at 37 C and 5% CO2 for 4 hr, 23 nL of compounds dissolved in DMSO, positive controls or DMSO only were transferred by a Pintool station (Kalypsys, San Diego, CA) and after 2 hr incubation at 37 C, one ul of 1 uM (final concentration) of Doxycycline Hyclate was added to all the wells by using a Flying Reagent Dispenser (FRD) (Aurora Discovery, San Diego, CA). After 16 hr incubation at 37 C and 5% CO2, 5 uL of ONE-Glo reagent (Promega Corporation, Madison, WI) was added to each assay plate using FRD. After 30 min incubation at room temperature, luminescence was quantified on a ViewLux plate reader (Perkin Elmer, Waltham, MA).
# On the % scale 0 is the no-effect control and ±100 the full control effect; potency means the concentration at half of the fitted maximal effect.
SMILES,Potency,"activity change, negative = inhibition"
COc1ccc(CCN2CCC(Nc3nc4ccccc4n3Cc3ccc(F)cc3)CC2)cc1,9.9 µM (active) and 11.9 µM (active),–
NC12CC3CC(CC(C3)C1)C2,–,30.9% [at 42.5 µM] (inactive)
CCCCCCCCCCCCc1ccccc1O,67.7 µM (active) and 24.3 µM (active),–
CCCOC(=O)c1cc(O)c(O)c(O)c1,27.2 µM (active),–
CCC(C)(Oc1ccc(C2(c3ccc(OC(C)(CC)C(=O)O)cc3)CCCCC2)cc1)C(=O)O (stereo not given),–,34.2% [at 42.5 µM] (inactive)
CC(C)(C)NC(=O)[C@@H]1CN(Cc2cccnc2)CCN1C[C@@H](O)C[C@@H](Cc1ccccc1)C(=O)N[C@H]1c2ccccc2C[C@H]1O,inactive,–
OCCOCCN1CCN(C(c2ccccc2)c2ccc(Cl)cc2)CC1 (stereo not given),47.9 µM (active) and inactive,–
CC(COc1ccccc1)N(CCCl)Cc1ccccc1 (stereo not given),49.1 µM (active) and inactive,–
O=C1NCC2(CCN(CCc3ccccc3)CC2)O1,–,14.1% [at 42.5 µM] (inactive)
CCCCCCCCCCCCCCCCCl,–,19.2% [at 19 µM] (inactive)
CC(=O)CC(=O)Nc1ccc2[nH]c(=O)[nH]c2c1,–,-4.65% (inactive)
CC(C)(O)CCC(C)(C)O,–,1.38% (inactive)
CCCNC(C)C(=O)Nc1ccccc1C (stereo not given),–,29.3% [at 42.5 µM] (inactive)
NCCCCCC(=O)O,–,12.3% [at 42.5 µM] (inactive)
C=C(C)C(=O)O,inactive,–
COc1ccc(COC(C)=O)cc1,inactive,–
CC(=O)OCCOCCOCCOC(C)=O,inactive,–
Nc1ccc2cc3ccccc3cc2c1,inactive,–
C=CC(=O)OCCCCCCCC,–,-1.59% (inactive)
CCn1c2ccccc2c2cc(N)ccc21,19.1 µM (active),–

SMILES,Potency,"activity change, negative = inhibition"
CCCCOCCOC(=O)c1ccccc1C(=O)OCCOCCCC,–,-18.7% (inactive)
CC[C@H]1CN2CCc3cc(OC)c(OC)cc3[C@@H]2C[C@@H]1C[C@H]1NCCc2cc(OC)c(OC)cc21,173 nM (active) and 750 nM (active),–
Cc1cccc2n[nH]nc12,inactive,–
CC(C)(C)NCC(O)c1cc(O)cc(O)c1 (stereo not given),–,4.31% [at 42.5 µM] (inactive)
CCCN[C@H]1CCc2nc(N)sc2C1,inactive,–
CCc1ccc(C(c2ccc(CC)cc2)C(Cl)Cl)cc1,–,-12% (inactive)
Cc1cccc([N+](=O)[O-])c1C(=O)O,–,42.7% (inactive)
CC(C)(C)c1ccccc1,–,0.286% (inactive)
CC(C)C(=O)c1c(C(C)C)nn2ccccc12,–,0.775% [at 42.5 µM] (inactive)
c1cnc2cc3c(cc2n1)C1CNCC3C1,–,37.5% [at 42.5 µM] (inactive)
O=C(O)c1cccc(C(=O)O)c1,inactive,–
CC1COc2c(N3CCN(C)CC3)c(F)cc3c(=O)c(C(=O)O)cn1c23 (stereo not given),–,25.7% [at 42.5 µM] (inactive)
CC(=O)N[C@@H](CS)C(=O)O,inactive,–
O=Nc1ccc(Nc2ccccc2)cc1,7.74 µM (active) and 10.9 µM (active),–
NC(N)=Nc1nc(CSCC/C(N)=N/S(N)(=O)=O)cs1,inactive,–
NCCO,inactive,–
CC(=O)Nc1ccc(C(=O)CCl)cc1,inactive and 13.7 µM (active),–
CC(N)=O,–,5.63% [at 240 µM] (inactive)
CC(C)CCOC(=O)c1ccc(N(C)C)cc1,–,164% [at 42.5 µM] (inactive)
BrC1CCC(Br)C(Br)CCC(Br)C(Br)CCC1Br (stereo not given),27.2 µM (active) and 58 µM (active),–
